Reference: the supplement of paper PMC6522484
± gives the standard deviation of the averaged measurements.

Experiments:
DLD1 [1] = assay: cell viability (CellTiter-Glo) relative to plate median (fraction of plate median); higher = more viable cells; details: 5 µM; treatment time 24 h; reporter: 7TFP
How it was run: (§1)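 On parallel plates, a Tecan F500 reader recorded either firefly luciferase or CellTiterGlo luminescence. The plates held colorectal cancer cells stably transduced with lentiviral TCF/Wnt firefly luciferase reporters (7TFP or TCF4/Wnt), seeded in 384-well format and treated 24 h later with library compounds at a final 5 µM for 24 h. Per-well signals were normalised to the plate median (webcellHTS2, additive, no log transformation), and two independent replicates were averaged.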

HCT116 = assay: as above; details: 5 µM; treatment time 24 h; reporter: TCF4/Wnt
How it was run: as §1

SW480 [2] = assay: as above; details: 5 µM; treatment time 24 h; reporter: 7TFP
How it was run: as §1

DLD1 [3] = assay: TCF/Wnt firefly luciferase reporter signal relative to plate median (fraction of plate median); higher = higher Wnt reporter signal; details: 5 µM; treatment time 24 h; reporter: 7TFP
How it was run: as §1

SW480 [4] = assay: as above; details: 5 µM; treatment time 24 h; reporter: 7TFP
How it was run: as §1

Row | SMILES | cell viability (DLD1 [1]) | cell viability (HCT116) | cell viability (SW480 [2]) | TCF/Wnt firefly luciferase reporter signal (DLD1 [3]) | TCF/Wnt firefly luciferase reporter signal (SW480 [4])
1 | Nc1c(Br)cc(Br)cc1CN[C@H]1CC[C@H](O)CC1 | 0.914 ± 0.066 | 1.09 ± 0.11 | 0.946 ± 0.029 | 0.944 ± 0.19 | 0.887 ± 0.016
2 | CC(C)(S)[C@@H](N)C(=O)O | 0.991 ± 0.027 | 0.956 ± 0.13 | 0.9765 ± 0.0092 | 1.09 ± 0.014 | 1.16 ± 0.11
3 | CC(C)(C)NC[C@H](O)COc1cccc2c1CCCC2=O | 0.99 ± 0.043 | 1.03 ± 0.075 | 0.9555 ± 0.0035 | 0.886 ± 0.0085 | 0.981 ± 0.084
4 | O=C1NCC(=O)N2CCCC12 (stereo not given) [Cyclo(glycylprolyl)] | 0.941 ± 0.037 | 0.9365 ± 0.005 | 0.959 ± 0.016 | 1.2 ± 0.085 | 0.978 ± 0.073
5 | O=C(O)c1c[nH]c2ccccc12 [Indole-3-carboxylic acid] | 0.977 ± 0.011 | 0.868 ± 0.083 | 0.9405 ± 0.005 | 0.83 ± 0.12 | 0.968 ± 0.21
6 | O=C(O)c1cc(-c2ccc(F)cc2F)ccc1O | 0.973 ± 0.0042 | 1.07 ± 0.057 | 1.01 ± 0.021 | 1.32 ± 0.13 | 1.16 ± 0.021
7 | O=C1C(O)=C(O)C(=O)C(O)=C1O | 0.96 ± 0.03 | 0.997 ± 0.1 | 0.944 ± 0.015 | 0.829 ± 0.011 | 0.822 ± 0.056
8 | CC1(C)CC2C1CC[C@]1(C)CCC3C(C(=O)O)CC(=O)O[C@@]32C1 (stereo not given in full) [3-HYDROXY-4-(SUCCIN-2-YL)-CARYOLANE delta-LACTONE] | 1.01 ± 0.088 | 0.9705 ± 0.00071 | 0.962 ± 0.035 | 1.07 ± 0.085 | 0.986 ± 0.021
9 | Cn1nnnc1SCC1=C(C(=O)O)N2C(=O)[C@@H](NC(=O)[C@H](O)c3ccccc3)[C@H]2SC1 | 1.05 ± 0.064 | 0.949 ± 0.03 | 1.01 ± 0.037 | 0.878 ± 0.03 | 0.989 ± 0.072
10 | Cc1cc(OC(=O)c2c(C)cc(O)cc2O)cc(O)c1C(=O)O | 1.08 ± 0.099 | 1.03 ± 0.035 | 1.1 ± 0.071 | 1.03 ± 0.18 | 1.06 ± 0.05
11 | CN(C)CCc1c[nH]c2ccc(CS(=O)(=O)N3CCCC3)cc12 | 0.875 ± 0.04 | 0.929 ± 0.088 | 0.999 ± 0.086 | 1.17 ± 0.035 | 1.06 ± 0.088
12 | CC(C)[C@@H]1CC[C@@H](C)C[C@H]1OC(=O)c1ccccc1 | 1.01 ± 0.025 | 1.03 ± 0.057 | 1.06 ± 0.042 | 1.01 ± 0.19 | 0.996 ± 0.02
13 | CC1(C)O[C@@H]2C[C@H]3[C@@H]4C[C@H](F)C5=CC(=O)CC[C@]5(C)[C@H]4[C@@H](O)C[C@]3(C)[C@]2(C(=O)CO)O1 | 1.01 ± 0.025 | 1.025 ± 0.0071 | 1.02 ± 0.047 | 0.949 ± 0.087 | 1.04 ± 0.073
14 | CC12CCC(CC1)C(C)(C)O2 | 0.996 ± 0.049 | 1.055 ± 0.0071 | 0.934 ± 0.019 | 1.21 ± 0.18 | 1.11 ± 0.099
15 | NCC(=O)CCC(=O)O | 1.01 ± 0.021 | 1.06 ± 0.042 | 1.01 ± 0.021 | 1.1 ± 0.071 | 1.07 ± 0.021
16 | CN(C)CCOC(c1ccc(Cl)cc1)c1ccccn1 (stereo not given) | 1.004 ± 0.0085 | 0.977 ± 0.033 | 0.916 ± 0.088 | 0.888 ± 0.0057 | 0.891 ± 0.12
17 | Oc1ccc(OCc2ccccc2)cc1 | 1.07 ± 0.05 | 0.975 ± 0.078 | 0.982 ± 0.017 | 1 ± 0.17 | 0.754 ± 0.05
18 | O=C(O)/C=C/c1ccc(O)c(O)c1 | 0.941 ± 0.046 | 1.05 ± 0.05 | 1.03 ± 0.081 | 0.983 ± 0.14 | 1.03 ± 0.035
19 | COc1ccc2cc([C@H](C)C(=O)O)ccc2c1 | 1.02 ± 0.039 | 0.981 ± 0.083 | 1.045 ± 0.0071 | 0.969 ± 0.13 | 0.941 ± 0.065
20 | COc1ccc(-c2oc3c(CC=C(C)C)c(O[C@@H]4O[C@H](CO)[C@@H](O)[C@H](O)[C@H]4O)cc(O)c3c(=O)c2O[C@@H]2O[C@@H](C)[C@H](O)[C@@H](O)[C@H]2O)cc1 | 1.03 ± 0.014 | 1.1 ± 0.085 | 0.957 ± 0.048 | 0.977 ± 0.1 | 0.974 ± 0.03
21 | Cc1cc(C)nc(NS(=O)(=O)c2ccc(N)cc2)n1 | 1.07 ± 0.11 | 0.975 ± 0.078 | 1.03 ± 0.047 | 1.025 ± 0.0071 | 1.08 ± 0.05
22 | Nc1ccc(C(=O)O)cc1 | 0.9785 ± 0.00071 | 0.996 ± 0.034 | 0.974 ± 0.013 | 1.03 ± 0.035 | 0.965 ± 0.12
23 | C/C=C/C=C/c1cc2cc3c(c(O)c2c(=O)[nH]1)C1(CC3)C(O)=c2c(=O)c3c(=O)cc(OC)c(=O)c=3c(=O)c2=C1O (stereo not given) [Fredericamycin] | 1.03 ± 0.042 | 0.934 ± 0.022 | 1.04 ± 0.076 | 1.06 ± 0.21 | 0.981 ± 0.084
24 | CN(C)CCCN1c2ccccc2Sc2ccccc21 | 0.908 ± 0.056 | 0.908 ± 0.032 | 0.96 ± 0.071 | 0.92 ± 0.021 | 0.895 ± 0.069
25 | Cc1ccsc1/C=C/C1=NCCCN1C | 0.843 ± 0.058 | 0.864 ± 0.044 | 0.9765 ± 0.00071 | 1.04 ± 0.021 | 1 ± 0.083
26 | CC(=O)N[C@@H](CS)C(=O)O | 0.994 ± 0.037 | 0.988 ± 0.12 | 0.993 ± 0.0042 | 1.1 ± 0.14 | 1.07 ± 0.16
27 | CN(C)c1nc(N(C)C)nc(N(C)C)n1 | 0.976 ± 0.076 | 0.97 ± 0.057 | 1.05 | 1.03 ± 0.035 | 1.01 ± 0.09
